Bioassay records as filed in PubChem BioAssay.
IMPase Li cell: membrane-permeable IMPase blocker, potentiated with lithium; 210,000 compounds, 0.35% hits; CHO-M1 cells, IP1 TR-FRET (IP-One), carbachol + lithium; Potency, µM (top dose mostly 59.4 µM), for the others: at the highest dose activity, negative = IMPase inhibition, most hits filed as inhibitors; active = well fitted curve in the direction sought with a large enough effect; inconclusive = small, poorly fitted or top-dose-only effect, or another doubt; inactive = no such curve, though single readings can be large; an effect the other way counts as inactive or inconclusive;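 also: IP1 builds up when IMPase is blocked and the TR-FRET signal falls; potency is read from the fitted curve at half-maximal effect; plate controls were basal vehicle for no effect and high inhibitor control for full effect; nearly all actives have a fitted effect of over 50% in size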
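Concentration–response in CHO-M1 cells, lithium-potentiated; 30 min at 37C. IP1 detected by competitive TR-FRET after 10 min lysis at RT. Hill-fitted AC50.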
HPGD inh: inhibitors of human 15-hydroxyprostaglandin dehydrogenase (HPGD); purified HPGD, NADH fluorescence kinetic, PGE2 substrate; Potency, µM, without a hit: at the top dose activity change, negative = inhibition, usual class: inhibitors; 150,000 compounds, 4.3% hits; also: potency is read from the fitted curve at half-maximal effect
Target sequence (P15428 whole entry, looked up): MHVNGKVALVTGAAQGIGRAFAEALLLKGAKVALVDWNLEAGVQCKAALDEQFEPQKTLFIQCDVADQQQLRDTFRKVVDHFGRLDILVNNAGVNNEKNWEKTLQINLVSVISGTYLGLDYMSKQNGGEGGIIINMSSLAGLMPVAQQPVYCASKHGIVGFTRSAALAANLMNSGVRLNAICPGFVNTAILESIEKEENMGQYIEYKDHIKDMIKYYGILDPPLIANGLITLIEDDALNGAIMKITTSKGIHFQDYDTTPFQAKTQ
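NADH formation kinetics: reaction with 30 uM PGE2 and 1 mM NAD+ (final), 20 nM enzyme, Tris-HCl pH 8 with Tween 20, after 15 min compound preincubation at room temperature. Fluorescence change, last versus first of five reads.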
12-hLO inh: inhibitors of human 12-lipoxygenase (ALOX12) | Potency, µM (doses to about 57.1 µM), for the others: at the highest dose activity change, negative = inhibition, usual class: inhibitors | 150,000 compounds, 0.12% hits | P18054 | purified 12-hLO, xylenol orange hydroperoxide absorbance; active = well fitted curve in the direction sought with a large enough effect; inconclusive = small, poorly fitted or top-dose-only effect, or another doubt; inactive = no such curve, though single readings can be large; an effect the other way counts as inactive or inconclusive; also: potency is read from the fitted curve at half-maximal effect; nearly all actives have a fitted effect of over 55% in size
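Hydroperoxide output read as Fe(III)-xylenol orange absorbance, 573-to-405 nm ratio, after 30 min reaction with 40 uM arachidonic acid. Enzyme: 150 nM purified human 12hLO, 15 min compound preincubation; 25 mM Hepes pH 7.0, room temperature.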
ALDH1A1 block: blocks purified human ALDH1A1 activity; Purified ALDH1A1, NADH fluorescence, propionaldehyde substrate; Potency, µM (doses to about 75.3 µM), without a hit: top-dose activity, negative = inhibition, actives largely listed as inhibitors; 220,000 compounds, 7.3% hits;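 also: potency is read from the fitted curve at half-maximal effect; plate controls were no enzyme wells and a reference inhibitor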
IMPase inh: IMPase inhibition in cells | CHO-M1 cells, IP1 accumulation, HTRF TR-FRET ratio | inhibition (IP1 accumulation), % at 46.1 µM | 120,000 tested, under 10 active | AID 901; active = well fitted curve in the direction sought with a large enough effect in the signal ratio, not every such curve was filed as active; inconclusive = small, poorly fitted or top-dose-only effect, or a change in a side signal; inactive = no such curve, though single readings can be large or run the other way; the % refers to the signal ratio;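 also: cells stimulated with carbachol in lithium chloride buffer; plate controls were DMSO basal wells for no effect and reference inhibitor wells for full effect; higher means more IMPase inhibition seen as more IP1 and lower FRET ratio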
Target sequence (P97697 whole entry, looked up): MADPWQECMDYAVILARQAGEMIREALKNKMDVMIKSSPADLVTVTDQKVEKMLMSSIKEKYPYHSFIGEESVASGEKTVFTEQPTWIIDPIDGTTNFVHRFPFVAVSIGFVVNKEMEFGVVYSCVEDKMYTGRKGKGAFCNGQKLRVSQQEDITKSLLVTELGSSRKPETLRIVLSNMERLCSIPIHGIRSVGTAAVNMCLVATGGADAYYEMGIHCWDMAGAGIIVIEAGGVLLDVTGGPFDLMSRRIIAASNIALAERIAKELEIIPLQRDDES
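Seeded CHO-M1 cells were dosed with compound at up to 46 uM, stimulated with carbachol for 30 min, then lysed in IP-One detection reagents. Higher IP1 lowers the TR-FRET signal.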
PNC inhibitor: perinucleolar compartment assembly inhibition; PC3M PTB-GFP, PNC prevalence imaging, 16 h; active compounds read low; 140,000 compounds, 3.1% hits; activity change (PNC), negative = inhibition, % at 10 µM; AID 2417;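 active = readout at or below -70, meaning at least 70% loss of cells showing the perinucleolar compartment, a nuclear body marking cancer cells; inconclusive = readout between -30 and a set limit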;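 also: plate controls were DMSO wells for no effect and camptothecin positive control wells for full effect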
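PC3M cells stably expressing PTB-GFP, 750–1000 cells/well, treated 16 h at 37 °C with compound (23 nl of library stock), in duplicate. After paraformaldehyde fixation and Hoechst stain, imaged at 20x; PNC prevalence scored by image analysis.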
Numbers without * were called inactive; [ ] = another dose, or the depositor's remark. In the library only some 11% were active in any assay of this set; here they are far more common. Unless noted, calls follow the shape of the dose curve; as a rule, active = well fitted inhibition curve with a large enough effect (not every such curve was filed as active); inconclusive = small, poorly fitted or top-dose-only effect, or another doubt; inactive = no such curve, though single readings can be large or run the other way. Unless noted, % is scaled to controls: 0 for no effect and ±100 for the full control effect.

O=C(N/N=C(\CC(=O)c1cccs1)C(F)(F)F)c1cccnc1 was read as ALDH1A1 block 20µM*.
Screening CC[C@]1(c2ncc[nH]2)Cc2ccccc2O1 returned IMPase Li cell 17%, HPGD inh -8%, 12-hLO inh -4%, ALDH1A1 block 1% and IMPase inh -1.
Cn1nccc1NC(=O)COCC(=O)O was read as ALDH1A1 block 1%.
`Cc1ccc(-c2nnc(Nc3ccc(O)cc3)c3ccccc23)cc1S(=O)(=O)NCC1CCCO1` (centres undefined) gave IMPase inh 2.
`CNc1ccnc(-c2cccc(NS(C)(=O)=O)c2)n1` gave IMPase Li cell 1% and ALDH1A1 block 20%.
Screening CCOC(=O)c1cccc(-n2c(C)cc(C=O)c2C)c1 returned IMPase Li cell 4%, HPGD inh -1%, 12-hLO inh -3%, ALDH1A1 block 11µM* and PNC inhibitor inconclusive.
Screening CC(=O)O[C@H]1CSC[C@H]1NC(=O)c1ccccc1 returned IMPase Li cell 25%[38.3 µM], HPGD inh -15%, 12-hLO inh 0%, ALDH1A1 block -10%, IMPase inh -6 and PNC inhibitor inconclusive.
COc1cc(O)ccc1C(C)=O was read as IMPase Li cell -6%, HPGD inh -5%, 12-hLO inh -8% and ALDH1A1 block 0%.
NNC(=O)c1oc2ccccc2c1-n1cccc1 was read as IMPase Li cell -1% and ALDH1A1 block 2.2µM*.
CN(C)CCC(=O)c1cccc(Br)c1 was read as IMPase Li cell 15% and ALDH1A1 block 0.04µM*.
`CCC1Nc2ccccc2-c2nnc(SC)nc2O1` (centres undefined) gave IMPase Li cell 6%[38.3 µM], HPGD inh -12%, 12-hLO inh -9%, ALDH1A1 block -10%, IMPase inh -9 and PNC inhibitor 39.
CCOC(=O)c1c(CN2CCOCC2)n(-c2ccccc2)c2cc(Br)c(OC)cc12 was read as IMPase Li cell 37%[38.3 µM], HPGD inh -12%, 12-hLO inh -4%, ALDH1A1 block inconclusive, IMPase inh -3 and PNC inhibitor -92*.
Screening CCNc1ncc2nc(-c3ccc(Cl)cc3)c(=O)n(Cc3cccc(OC)c3)c2n1 returned IMPase Li cell inconclusive and ALDH1A1 block 2%.
`N#CC(C#N)=C1C=C2C=C(N3CCCCCC3)CCC2CC1` (centres undefined) gave IMPase Li cell 23%, HPGD inh -11%, 12-hLO inh -21%, ALDH1A1 block inconclusive and PNC inhibitor -134*.
`O=C(COC(=O)c1ccc(NS(=O)(=O)c2ccc3c(c2)OCCO3)cc1)NCC1CCCO1` (centres undefined) gave IMPase Li cell 6%[38.3 µM], HPGD inh -22%, 12-hLO inh 0%, ALDH1A1 block -9%, IMPase inh 1 and PNC inhibitor -92*.
`O=C(Nc1ccc(Cl)cc1)c1cc2c(-c3ccccc3)nn(-c3ccccc3)c2s1` gave IMPase inh 2.
`Cn1nnc(NC(=O)c2ccccc2)n1` gave IMPase Li cell -1%, HPGD inh 2%, 12-hLO inh 6%, ALDH1A1 block 8%, IMPase inh -9[0.369 µM] and PNC inhibitor -95*.
C=C1CC[C@H](O)C/C1=C/C=C1\CCC[C@]2(C)[C@H]1CC[C@H]2[C@@H](C)/C=C\[C@@H](C)C(C)C was read as IMPase Li cell -5%, HPGD inh -6%, 12-hLO inh 0%[25.6 µM], ALDH1A1 block -4%[20.9 µM] and IMPase inh 3[20.6 µM].
`NCCNc1cccc2ccccc12` gave IMPase Li cell -11%, HPGD inh -10%, 12-hLO inh -4% and ALDH1A1 block inconclusive.
Screening COc1ccc(N2C(=O)CC(N3CCN(C4CCc5ccccc5C4)CC3)C2=O)cc1 (centres undefined) returned IMPase Li cell 23%[38.3 µM], HPGD inh -3%, 12-hLO inh -1%, ALDH1A1 block inconclusive, IMPase inh 18 and PNC inhibitor -121*.
Screening CCOc1ccc(N2C(=O)CC(NCCNc3ccc(C(=O)c4cccs4)cc3)C2=O)cc1 (centres undefined) returned IMPase Li cell 1% and ALDH1A1 block 22µM*.
For Cc1ccccc1-c1nc2sc3c(c2c(=O)n1N)CCCC3 the results were IMPase Li cell 9%[38.3 µM], HPGD inh 25µM*, 12-hLO inh -5%, ALDH1A1 block inconclusive, IMPase inh 4 and PNC inhibitor inconclusive.
For Oc1ccc(Br)cc1-c1cc(-c2ccco2)[nH]n1 the results were IMPase Li cell 31%[38.3 µM], HPGD inh inconclusive, 12-hLO inh -29%, ALDH1A1 block -4%, IMPase inh 0 and PNC inhibitor 9.
Screening Cc1noc(C)c1CSc1nc2ccccc2c(=O)n1-c1ccc(F)cc1F returned IMPase Li cell 23%[38.3 µM], HPGD inh -11%, 12-hLO inh -9%, ALDH1A1 block 8.9µM*, IMPase inh 39 and PNC inhibitor inconclusive.
For O=[N+]([O-])/C(=C\Nc1ccccc1)S(=O)(=O)c1ccccc1 the results were IMPase Li cell 5%[38.3 µM], HPGD inh -8%, 12-hLO inh -3%, ALDH1A1 block -7%, IMPase inh -3 and PNC inhibitor 19.
For Clc1ccccc1Cn1nnc(-c2ccccc2)n1 the results were IMPase Li cell -3% and ALDH1A1 block -3%.
`O=C(COC(=O)c1ccccc1Br)NCCC1=CCCCC1` gave IMPase Li cell -2% and ALDH1A1 block -7%.
Cc1ccc(C2CC(c3cccc(Br)c3)Nc3nnnn32)cc1 (centres undefined) was read as IMPase Li cell 23%, HPGD inh -24%, 12-hLO inh -3%, ALDH1A1 block 18µM*, IMPase inh 5 and PNC inhibitor inconclusive.
For Fc1cccc(F)c1-n1c(CN2CCCC2)csc1=S the results were IMPase Li cell 0% and ALDH1A1 block 22µM*.
Screening NS(=O)(=O)c1ccc(NC(=S)Nc2ccn(Cc3cccc4ccccc34)n2)cc1 returned IMPase Li cell 13% and ALDH1A1 block 13µM*.
